In the library only some 0.82% were active in any assay of this set; here they are far more common.
eLon inh = inhibitors of E. coli Lon protease, primary screen, biochemical, fluorescence polarization; P0A9M0; purified E. coli Lon protease; inhibition, % at 7.94 µM; 0.42% of 360,000 active; AID 602123, 2011; in the data active = inhibition above about 13%, passing the limit was not always enough;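 note: 0% = enzyme with probe and DMSO and 100% = no enzyme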
Keap1 Nrf2 FP = Keap1-Nrf2 protein-protein interaction inhibitors, primary screen, biochemical, fluorescence polarization, single point; Keap1 Kelch-Nrf2 peptide fluorescence polarization, 1536-well; AID 504523, 2011; 0.15% of 340,000 active; inhibition, % at 9.4 µM; in the data active = inhibition above about 12%;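 note: human Keap1 Kelch domain with fluorescein labeled Nrf2 9mer peptide probe; 0% = neutral control wells and 100% = peptide positive control; higher means more block of Keap1 binding to Nrf2 peptide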
Target sequence (Q14145 whole entry, looked up, the tested form may be a part): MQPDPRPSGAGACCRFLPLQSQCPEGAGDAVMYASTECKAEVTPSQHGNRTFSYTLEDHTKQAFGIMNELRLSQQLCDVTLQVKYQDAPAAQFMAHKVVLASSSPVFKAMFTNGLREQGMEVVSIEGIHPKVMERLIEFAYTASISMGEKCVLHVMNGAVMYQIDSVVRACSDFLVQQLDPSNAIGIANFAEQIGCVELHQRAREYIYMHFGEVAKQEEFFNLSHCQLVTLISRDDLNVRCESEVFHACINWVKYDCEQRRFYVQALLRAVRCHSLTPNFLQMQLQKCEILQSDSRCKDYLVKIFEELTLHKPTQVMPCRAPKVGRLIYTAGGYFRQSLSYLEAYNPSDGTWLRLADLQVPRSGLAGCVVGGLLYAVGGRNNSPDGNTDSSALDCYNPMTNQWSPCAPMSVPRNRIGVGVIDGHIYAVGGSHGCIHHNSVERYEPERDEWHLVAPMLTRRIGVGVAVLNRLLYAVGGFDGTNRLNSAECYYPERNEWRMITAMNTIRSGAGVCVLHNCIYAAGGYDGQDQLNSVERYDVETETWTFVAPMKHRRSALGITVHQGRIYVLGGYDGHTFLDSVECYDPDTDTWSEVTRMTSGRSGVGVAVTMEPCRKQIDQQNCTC
LANA DNA inh = inhibitors of KSHV C-LANA binding to DNA, primary screen, biochemical, fluorescence polarization, FAM-LBS DNA, MBP-C-LANA, single point. Kaposi's sarcoma herpesvirus LANA C-terminal domain (residues 932-1162) DNA binding. inhibition, % at 9 µM. 0.078% of 340,000 active. AID 504423, 2011;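 active = highest replicate inhibition at or above 60% at 9 µM, even if other replicates fall short; inactive = all replicates below 60% inhibition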;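 note: 0% = neutral control wells and 100% = 4 µM acridine orange control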
RTF Ca sens inh = cardiac RTF calcium sensitivity inhibitors, primary screen, biochemical, IANBD-TnC fluorescence, EC70 calcium; Troponin I, cardiac muscle (Homo sapiens) + Troponin T, cardiac muscle (Homo sapiens) + …; inhibition, % at 7.15 µM; IANBD-labeled cardiac RTF, Ca2+ fluorescence; 0.12% of 340,000 active;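 active = inhibition above the mean inhibition of all tested compounds plus 3 SD, cut at about 17% in these data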;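 note: assay run at fixed EC70 calcium of 1.6 mM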
RTF Ca sens act = cardiac RTF calcium sensitivity activators, primary screen, biochemical, IANBD-TnC fluorescence, EC20 calcium | activation, % at 7.2 µM | Troponin I, cardiac muscle (Homo sapiens) + Troponin T, cardiac muscle (Homo sapiens) + … | IANBD-labeled TnC RTF fluorescence at EC20 calcium; 0% EC20 calcium, 100% full calcium | 0.24% of 340,000 active | AID 493008, 2010;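 active = activation above the mean over all tested compounds plus 3 SD, cut at about 30% in these data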;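 note: rise in fluorescence read as greater calcium sensitivity of cardiac thin filaments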
* = called active by the depositor; i = inactive; · = no result given.

SMILES | eLon inh | Keap1 Nrf2 FP | LANA DNA inh | RTF Ca sens inh | RTF Ca sens act
Cc1ccc(C(=O)NNC(=O)c2csc(N3CCOCC3)n2)o1 | -14.7 | 3.9 | 0.3 | 6.4 | 3.2
Cc1cccc(OCc2nn[nH]n2)c1C | -2.0 | -1.5 | 2.3 | 5.6 | 164.5*
CN(C)c1ccc(-c2csc(C(O)c3cccc(Cl)c3)n2)cc1 (stereo not given) | -4.4 | · | · | · | ·
O=C(O)c1ccccc1-c1ccc(C=c2sc3nc4cc(Br)cnc4n3c2=O)o1 | -33.3 | · | · | · | ·
Nc1ccc(C(=O)Nc2ccc3c(O)cc(S(=O)(=O)O)cc3c2)cc1 | -13.2 | -14.6 | 115.5* | -7.0 | 2.8
CCC/C=C/c1ccc(CN2C(C(C)C)C(=O)N(Cc3cn(Cc4ccco4)nn3)CCS2(=O)=O)cc1 (stereo not given) | -6.9 | · | · | · | ·
Cc1cc(=O)oc(C)c1C(=O)Nc1ccc2ncccc2c1 | -5.7 | -0.1 | 9.5 | -32.3 | 74.2*
Oc1[nH]c2ccccc2c1N=Nc1ccccc1Cl | -5.7 | 1.4 | -2.9 | -89.3 | 64.8*
CC(=O)Nc1ccc(OS(=O)(=O)c2ccc(Cl)cc2)cc1 | 1.2 | -5.4 | -0.1 | -3.2 | -2.5
COc1ccc(-n2c(C)cc(/C=C3\SC(=S)N(Cc4ccco4)C3=O)c2C)cc1 | -206.5 | -4.8 | 2.7 | -26.8 | 31.1*
COc1ccc(NC(=O)/C(C#N)=C/c2ccc(Br)o2)cc1 | -7.9 | 2.3 | -1.3 | -3.0 | -1.7
COC(=O)c1ccc(/C=N\N2CCN(Cc3ccc(C)cc3)CC2)cc1 | 142.4* | 4.0 | -0.8 | -6.1 | 1.9
CN(C)c1ccc(O)c2c1CC1CC3[C@@H](N(C)C)C(=O)C(C(N)=O)=C(O)[C@]3(O)C(=O)C1=C2O (stereo not given in full) | -6.0 | 4.6 | 76.7* | 8.2 | -1.5
N#C/C(=C/c1ccc(N2CCCCC2)o1)C(=O)Nc1ccc2ccccc2c1 | i | -26.8 | -1.9 | -199.8 | 166.0*
Cn1c(/C(C#N)=C/c2ccc(-c3ccc(S(N)(=O)=O)cc3)o2)nc2ccccc21 | -77.2 | 8.5 | 5.2 | -17.9 | 44.8*
CCOC(=O)C1CCCN(C2=NC(=O)/C(=C/c3ccc(N(C)C)cc3)S2)C1 (stereo not given) | i | -110.0 | -36.0 | -90.5 | 65.3*
CCOC(=O)/C(C#N)=C/C=C1\C=Cc2ccccc2N1CC | -47.2 | -20.4 | -0.1 | -6.4 | -0.9
CCCCCOC(=O)Nc1ccc(S(=O)(=O)Nn2cnnc2)cc1 | 4.1 | -9.0 | 4.6 | -0.2 | 11.0
CCN(CC)c1ccc(/C=C2/C(=O)c3ccc(C(=O)O)cc3C2=O)cc1 | i | -177.6 | -44.5 | -115.5 | 77.8*
Cn1ccnc1SCC(=O)c1cc2ccccc2o1 | -13.7 | -2.9 | -2.9 | -10.9 | -0.3
O=C1/C(=C\c2cc([N+](=O)[O-])ccc2O)SC(=S)N1Cc1ccc(Cl)cc1 | -235.5 | -29.4 | -5.9 | -182.7 | 134.7*
O=C(O)CCCN1C(=O)/C(=C/c2cn(-c3ccccc3)nc2-c2cccs2)SC1=S | -92.3 | -8.4 | 14.8 | -33.6 | 31.0*
O=C(c1ccc(O)cc1)c1ccc(O)cc1O | 0.9 | 0.9 | 12.1 | 2.8 | -0.5
CCOC(=O)/C(=C\C=C1/Sc2ccccc2N1CC)C(C)=O | i | -129.1 | -48.1 | -206.2 | 245.4*
O=C(/C=C/Nc1ccc(S(=O)(=O)Nc2ncccn2)cc1)c1ccc(Cl)c(Cl)c1 | -14.0 | 15.5* | 20.2 | 4.0 | 3.0
SMILES | eLon inh | Keap1 Nrf2 FP | LANA DNA inh | RTF Ca sens inh | RTF Ca sens act
CCOC(=O)Cn1c(=O)oc2cc(S(=O)(=O)NCc3cccs3)ccc21 | 5.2 | -5.9 | -0.4 | -9.5 | 3.1
NC(=O)c1cc[n+](CC2=C(C(=O)O)N3C(=O)[C@@H](NC(=O)C(c4ccccc4)S(=O)(=O)[O-])[C@H]3SC2)cc1 (stereo not given in full) | 32.1 | 23.2* | 102.4* | 8.0 | -8.7
CCN(CC)c1ccc(/C=c2/sc3nnc(-c4ccccc4C)n3c2=O)cc1 | -108.9 | -2.5 | -0.6 | -18.9 | 43.2*
CCCCNC(=O)C[C@@H]1C[C@@]2(C(=O)OCC)CCC=C2N(Cc2ccc(Cl)cc2Cl)C1=O | 0.2 | · | · | · | ·
Cc1cccc(C)c1-n1nnnc1C(c1cc2ccccc2o1)N1CCN(C/C=C/c2ccccc2)CC1 (stereo not given) | -1.7 | · | · | · | ·
Cc1nn(-c2ccccc2)c2nc(-c3ccco3)cc(C(=O)O)c12 | 3.7 | 4.0 | 13.8 | -3.9 | -0.5
Cc1ccc(OCCCC(=O)NC2CCCCC2)cc1 | 8.5 | -3.9 | 0.5 | -3.1 | 38.3*
CCCNC(=O)C1(C)CCN(C(=O)c2ccc(OC(F)F)cc2)C1 (stereo not given) | 10.9 | · | · | · | ·
Cc1ccc(S(=O)(=O)N(C)C[C@H]2Oc3ncc(Br)cc3C(=O)N([C@H](C)CO)C[C@@H]2C)cc1 | -10.7 | · | · | · | ·
Cc1cc(=O)oc(C)c1C(=O)Nc1ccc2nsnc2c1 | -5.0 | -1.9 | 1.2 | 5.7 | 3.2
O=C1NC[C@H](CCCCN2CCN(CC3CCCCC3)C(=O)C2=O)N(CC2CCCCC2)C1=O | -2.1 | · | · | · | ·
CN(C)c1ccc(/C=C2\N=C(C(C)(C)C)OC2=O)cc1 | -80.3 | 2.7 | 7.4 | -13.9 | 29.9*
COc1cc(/C=C(\C#N)c2nc3ccccc3o2)ccc1O | i | -34.0 | -38.7 | -78.0 | 50.4*
COc1ccc(CNC(=O)C(C#N)c2nc3ccccc3nc2N2CCCC2)cc1 (stereo not given) | -34.9 | 4.7 | 18.1 | -404.9 | 51.3*
O=C(CSC1=NNC(c2ccccn2)S1)Nc1ccccc1 (stereo not given) | 6.6 | -4.1 | -0.1 | 0.3 | 0.4
OC(c1cc(Cl)cc(Cl)c1)c1ncc(-c2cccc(F)c2)[nH]1 (stereo not given) | -5.2 | · | · | · | ·
Fc1ccc(CNCCC(Cc2ccccc2)c2ccco2)cc1 (stereo not given) | -3.9 | -1.7 | -0.1 | -5.5 | 1.4
COc1ccc(OC)c(/C=C/c2nc3ccccc3[nH]c2=O)c1 | 4.1 | 1.6 | 6.5 | -103.2 | 71.8*
CC(C)C(=O)c1cc2c(cc1NC(=O)c1ccccc1)OCCO2 | -7.9 | 1.1 | -1.8 | -4.4 | 31.0*
Cc1c(O)c(=O)n(-c2ccccc2)n1C | -11.3 | -8.7 | -0.9 | -5.6 | 9.2
COc1ccc(C2c3ccc(O)cc3Oc3ncn(CCN4CCOCC4)c(=N)c32)cc1OC (stereo not given) | 2.0 | 8.2 | 23.9 | -20.7 | 25.4
CCc1nc2c(OCC(=O)C(C)(C)C)cccn2c1N(C)C(=O)C(C)C | -2.7 | · | · | · | ·
CC(C)C[C@H]1COc2cccc(N3CCN(Cc4ccccc4F)CC3)c2S(=O)(=O)N1 | -0.5 | · | · | · | ·
O=C(NCCN1CCOCC1)c1cccc2c1C(=O)c1ccc(N3CCCC3)cc1S2(=O)=O | -29.6 | -32.7 | -5.1 | -25.1 | 14.6
C=CCOC(=O)c1cc(-c2ccc(/C=C3\C(=O)NC(=O)C(C#N)=C3C)o2)ccc1Cl | -44.0 | 3.1 | 80.6* | -4.6 | -11.8
